From ChEMBL document CHEMBL4513216, “Probing the Open Global Health Chemical Diversity Library for Multistage-Active Starting Points for Next-Generation Antimalarials” (ACS Infect Dis, 2020) come the findings set out here.

Hit rate of the full screen: of about 69,000 compounds, about 8,600 (12%) showed an effect of 50% or more. The sample holds strong results, similar compounds and a random draw of the others, so the mix is not that of the screen.

This experiment relates to Plasmodium berghei. As to the kind of experiment: Screen against P. berghei liver stage (PbLuc), transformed with Luciferase, at 10uM. Format: functional, HepG2. As to conditions: tested at 10 uM.
For `CN(C)C(=O)Cn1cnc2c(Br)cccc2c1=O`, the INHIBITION was found to be -14.1%.

Turning to `CC(C)c1cc(NC2CCCN(C(=O)c3cccs3)C2)ncn1` (centres undefined), the INHIBITION was 80%.

Turning to `Cc1cc(Cc2cccc(C(F)(F)F)c2)cc(C2CCCNC2)n1` (centres undefined), the INHIBITION turned out to be 80.5%.

As to `O=C([C@H]1C[C@H]2OCC[C@H]2N(C(=O)C2CCOCC2)C1)N1CCCCO1`, the INHIBITION was 28.3%.

Regarding `Cc1nn(CC(C)C)c(N(C)C)c1CNCc1ccccc1CO`, the INHIBITION is -21.8%.

For `CC(=O)N1CCC2(CC1)CCN(C(=O)c1ccc(F)c(C(F)(F)F)c1)C2`, the INHIBITION was 12.4%.

For `COCCc1noc(C2CCCN(c3ncnc4c3CCC4)C2)n1` (centres undefined), the INHIBITION came to 78.8%.

As to `Cc1cc(-c2cnc(N3CCN(C)CC3)nc2C(C)C)on1`, the INHIBITION is 47.95%.

For `Cc1nc(-c2ccccc2)sc1CNC(=O)c1ccc(=O)n(C)c1`, the INHIBITION was 39.6%.

On to `O=C(C1SCCc2ccccc21)N1CCC(O)CC1` (centres undefined), for which the INHIBITION is reported as 50.8%.

Turning to `Cc1csc(CN(C)CCOc2ccccc2)n1`, the INHIBITION was -4.23%.

On to `CCOC(=O)[C@@H]1[C@@H](c2ccccc2)CN2CCN(C(C)=O)C[C@H]12`, for which the INHIBITION was found to be 51%.

Take `Cc1nc(CN2CCC3(CCN(c4ncc(F)cn4)C3)C2=O)cs1` (centres undefined): the INHIBITION was determined as -23.7%.

`Cc1cccc(-n2cc(CNc3ncnc4c3CCNCC4)cn2)c1`: the INHIBITION is 16%.

With `CCOc1c(C(N)=O)cn(C)c1-c1nc2cc(NC(C)=O)ccc2n1C`, the INHIBITION is 44.3%.

`CCCOC(=O)N1CCCC2(CCN(Cc3cccc(C#N)c3)C2)C1` (centres undefined): the INHIBITION came out at 2.7%.

As to `CC1c2ncc(CN3CCN(C)CC3)n2CCN1Cc1cccnc1` (centres undefined), the INHIBITION is listed as 34.8%.

For `O=C(c1ccc2c(c1)OCCCO2)N1CCCC(n2cccn2)C1` (centres undefined), the INHIBITION is 7.12%.

As for `COCc1noc(Cn2c(C)cc(C(F)(F)F)cc2=O)n1`, the INHIBITION turned out to be 41.2%.

For the compound `CCc1cc(NCC(O)CN2CCCCC2)n2ncnc2n1` (centres undefined), the INHIBITION is reported as -0.79%.

Consider `Cc1nn(C)c(C)c1CC(=O)N1CCC(Nc2cccnn2)CC1`, for which the INHIBITION is listed as 53.5%.

For `Cc1ccsc1C(=O)NCc1ccnc(C2CCCOC2)n1` (centres undefined), the INHIBITION was found to be 5.1%.

Consider `c1ccc2sc(N3CCN(c4ncnc5c4CCC5)CC3)nc2c1`, for which the INHIBITION was found to be 79.9%.

In the case of `CCS(=O)(=O)N1CC[C@@H]2[C@H](CC1)N(Cc1cccc(C)n1)CCS2(=O)=O`, the INHIBITION was found to be 49.7%.

For the compound `Cc1ncsc1CN1C[C@H](C(=O)N2CCCO2)[C@@H]2CCO[C@@H]2C1`, the INHIBITION turned out to be 25.1%.

For the compound `CC(O)CNC(=O)NCc1ccc(N2CCNC(=O)C2)cc1` (centres undefined), the INHIBITION is recorded as 39.5%.

As for `O=C1NC2(CCCN(C(=O)CCn3cccn3)C2)Oc2ccccc21` (centres undefined), the INHIBITION is reported as 10.385%.

Consider `CN(C(=O)Nc1cccnc1)C1CCN(c2ccc(Cl)cc2)CC1`, for which the INHIBITION amounted to 60.4%.

Consider `COCc1nc(C(=O)N2CCCC2c2ccncc2)cs1` (centres undefined), for which the INHIBITION is listed as 29.7%.

As for `CCCc1nc(N2CCCCCC2)c2c(n1)c(C)nn2CC`, the INHIBITION amounted to 78.4%.

For the compound `Cc1ccsc1C(=O)N1Cc2ccccc2C2(CCN(C)CC2)C1`, the INHIBITION came to 53.5%.

Take `CNc1cc(C)nc(N2Cc3cnn(Cc4ccc(F)cc4)c3C2)n1`: the INHIBITION amounted to 75.1%.

On to `CC(C)COCCC(=O)Nc1cccnc1-n1cncn1`, for which the INHIBITION is recorded as 14.4%.

For the compound `COc1coc(C(=O)Nc2nc(C)cs2)cc1=O`, the INHIBITION came out at 5.03%.

For the compound `CCN1CC2(CC1=O)CN(C(=O)c1ccoc1)CCN(C(=O)N(C)C)C2` (centres undefined), the INHIBITION was 20.9%.

Regarding `O=S(=O)(NC1CCC12CCN(CC1CC1)CC2)c1ccccc1` (centres undefined), the INHIBITION is on record as 26%.

As to `COc1ccc2cc(C3CN(C(=O)CN4CCCC4)CCO3)ccc2c1` (centres undefined), the INHIBITION came to 64.7%.

As to `Cc1nn(C)c(C)c1C(=O)NCc1ccnc(OCC(F)(F)F)c1`, the INHIBITION is on record as 13.765%.

Take `CCOC(=O)N1CCC(n2cc3[nH]cccc-3c2=O)CC1`: the INHIBITION turned out to be 9.63%.

With `CCN1C[C@H]2CCN(C(C)=O)CC[C@H]2S1(=O)=O`, the INHIBITION worked out at -26.8%.

In the case of `CC(C)C(CNCc1cccc2c1OCO2)N1CCOCC1` (centres undefined), the INHIBITION is reported as 24.8%.

As to `COCCO[C@H]1CCN(Cc2cnn(C)c2)[C@H]1Cc1cccnc1`, the INHIBITION is 9.51%.

Turning to `CC(C)CO[C@H]1CN(S(=O)(=O)c2cn(C)cn2)[C@@H]2CCCO[C@H]12`, the INHIBITION worked out at 53.9%.

`O=S(=O)(N1CCCC1)N1CC(c2ccnc(Nc3ccccn3)n2)C1`: the INHIBITION is 26.7%.

`COc1cc(CN2CCN(c3cccc(OC)c3)C(=O)C2)cc(OC)c1`: the INHIBITION is 58.5%.

As for `CCOc1ccc(Cl)c(C(=O)N2CCN(c3ccncc3)CC2)n1`, the INHIBITION was 10%.

Regarding `CN(C)S(=O)(=O)NCc1nn(CCN2CCCC2)c(=O)c2ccccc12`, the INHIBITION was found to be 5.03%.

In the case of `O=C(Cc1ccsc1)N1CCC(O)(CN2CCc3ccccc3C2)C1` (centres undefined), the INHIBITION was determined as 30.8%.

Take `CNS(=O)(=O)c1cccc(C(C)NCc2ccccc2)c1` (centres undefined): the INHIBITION is listed as 11.8%.

As for `Cn1cc(C2CCCN2Cc2cscn2)cn1` (centres undefined), the INHIBITION is 42%.

`COC(=O)C1=NOC(Cc2cc(OC)c3c(c2)OCO3)C1` (centres undefined): the INHIBITION stood at 10.7%.

In the case of `CCC(C(=O)N(Cc1ccccn1)C1CCCCC1)n1cccn1` (centres undefined), the INHIBITION is recorded as 72.1%.

For `CCc1ncc(C(=O)N2CCC(Nc3ccc(C)nn3)CC2)s1`, the INHIBITION worked out at -58.7%.

With `CC(=O)NC1CCN(c2nc(N)nc3c2CCCC3)C1` (centres undefined), the INHIBITION was 46.6%.

Regarding `Clc1cccc(-n2cnnn2)c1N1CCCCC1`, the INHIBITION amounted to 67.3%.

Regarding `CC1c2ncc(CNC(=O)C3CC3)n2CCN1Cc1cccnc1` (centres undefined), the INHIBITION stood at -5.31%.

In the case of `CCN1CCOC(CNCc2ccccc2OCc2ccncc2)C1` (centres undefined), the INHIBITION was determined as 19.5%.

For `O=c1[nH]c2ncccc2n1C1CCCC1`, the INHIBITION is 9%.

As to `CSCc1cccc(S(=O)(=O)Nc2cc(C)on2)c1`, the INHIBITION is on record as 8.7%.

On to `CS(=O)(=O)N1CCCn2nc(CNc3cc(C#N)ccn3)cc2C1`, for which the INHIBITION was determined as 23%.

Turning to `CCC(CO)N(Cc1ccsc1)Cc1ccccc1C(=O)O` (centres undefined), the INHIBITION is reported as -69.3%.

As to `CN(C)Cc1cc(C2CCCN(S(=O)(=O)c3cccc(Cl)c3)C2)nn1C` (centres undefined), the INHIBITION is recorded as -14.2%.

Turning to `CCN1CCN(C2CCN(Cc3ncc(C(C)(C)C)o3)CC2)C1=O`, the INHIBITION amounted to 42%.

Regarding `CN(C)CC(=O)N1Cc2nnn(C)c2C(COCc2ccccn2)C1` (centres undefined), the INHIBITION is -27.9%.

For `CC(=O)N1CC(c2ccnc(Nc3nccs3)n2)C1`, the INHIBITION is reported as 12.6%.

Regarding `CC(C)Cc1nc(CN2CCc3onc(-c4cccc(F)c4)c3C2)no1`, the INHIBITION was 82.5%.

On to `O=C(c1cn(CC(=O)N2CCc3[nH]cnc3C2)c2ccccc12)C1CC1`, for which the INHIBITION is listed as 12.6%.

On to `Cc1ccccc1CNC(=O)c1ccccc1-n1cc(CN)cn1`, for which the INHIBITION was 20.8%.

Take `CCc1ccc(CC)c(NCc2cnc(N3CCOCC3)nc2)c1`: the INHIBITION is recorded as -36.4%.

Regarding `Cn1nc(C2CCN(C(=O)c3cccs3)CC2)c2cccnc21`, the INHIBITION was 47.2%.

As for `CCC(C)Oc1ccccc1Cn1cc2[nH]cccc-2c1=O` (centres undefined), the INHIBITION stood at 41.5%.

`Cc1cccnc1CC(C)Nc1nc(N)nc2c1CCNC2` (centres undefined): the INHIBITION amounted to 65.7%.

On to `Cc1ccc(N2CC[C@H]3O[C@H](C(=O)N4CCCCO4)CC[C@H]32)nn1`, for which the INHIBITION was found to be 46.4%.

Take `CCN(Cc1ccccn1)C1CCN(c2ccccc2)C1=O` (centres undefined): the INHIBITION is -31.1%.

Turning to `Cn1cc(CN2CCc3c(cnc(-c4ccccc4)c3C(=O)O)C2)cn1`, the INHIBITION was 23.3%.

`CCN1Cc2cc3c(cc2NCCC1=O)OCO3`: the INHIBITION is on record as 64.6%.

Regarding `Cc1cc(C(=O)N2CCc3nc(C4CCCCN4)ncc3C2)cs1` (centres undefined), the INHIBITION stood at -17.7%.

For `COc1c(CNCC(O)c2ccc(C)cc2)c(C(C)C)nn1C` (centres undefined), the INHIBITION was found to be -6.14%.

Take `Cc1nc(CN2CCC(c3nc4cc(Cl)ccc4o3)CC2)oc1C`: the INHIBITION is recorded as -6.88%.
